Laboratory results published in PubChem BioAssay AID463173 (ICCB-Longwood Screening Facility, Harvard Medical School, 2010).
Screen size: about 52,000 compounds; about 4,300 (8.3%) were called active. Only a selection was taken, and actives are over-represented in it overall. Unmarked numbers belong to inactive results. Cut-off read from the data, not from the text of the source: active = survival mostly below about 52% (no sharp cut-off); inactive = mostly above about 56%.

These molecules were tested on DeltatarO mutant (assay: S. aureus survival, RN4220 and DeltatarO strains – OD600, teichoic acid synthesis inhibitors, primary screen (AID 463173)). Conditions: S. aureus RN4220 wild type/DeltatarO growth, OD600, 18 h, active compounds read low, screened at 18.75 µg/mL (by protocol).

| SMILES | survival |
| --- | --- |
| COC(=O)c1cc(NS(=O)(=O)c2ccc3c(c2)OCCO3)ccc1Cl | 65% |
| CCOC(=O)c1ccccc1NC(=O)CCc1c(C)nc2ncnn2c1C | 87% |
| CCCNC(=O)c1ccc(-n2c(-c3ccccc3)cc3c2CCCCC3)cc1 | 103% |
| CCc1ccc(OCC(=O)Nc2ccc(S(=O)(=O)Nc3onc(C)c3C)cc2)cc1 | 73% |
| Nc1c(C(=O)Nc2ccccc2)nnn1Cc1ccc(F)cc1Cl | 99% |
| Cc1cc(C)cc(NC(=O)C2CCN(S(=O)(=O)c3cccc(-c4noc(C)n4)c3)CC2)c1 | -5% (active) |
| Cc1cc(Nc2cccc(C(F)(F)F)c2)nc2ccc(NC(=O)Cc3ccc(Cl)cc3)cc12 | 101% |
| COc1ccccc1NC(=O)c1c(C)cc(C)nc1SCC(=O)c1ccc(Cl)cc1 | 93% |
| COc1cccc(-c2nc(S(=O)(=O)c3ccccc3)c(NCc3ccccc3)o2)c1 | 61% |
| Cc1ccc(C2=NN(CC(=O)NCCc3ccc(Cl)cc3)C(=O)CC2)cc1 | 117% |
| C=CCNc1nc(C(C)C)nc2c1nnn2Cc1ccccc1 | 86% |
| CN(C(=O)CSc1nc2ccc(NC(=O)CCc3ccccc3)cc2s1)c1ccccc1 | 73% |
| COc1ccc(S(=O)(=O)Nc2ccc3oc4c(c3c2)C(=O)CC(C)(C)C4)cc1 | 159% |
| COc1cc(OC)c(NC(=O)c2c3c(nc4ccccc24)C(=O)N(C2CCCCC2)C3)cc1Cl | 60% |
| COc1ccc(C)cc1Nc1nc(-c2cccc(Cl)c2)c2c(n1)-c1ccccc1OC2 | 68% |
| Cc1oc(-c2ccc(Cl)cc2)nc1CS(=O)CC(=O)NCc1ccc(Cl)cc1 (stereo unspecified) | 63% |
| CC(C)c1ccc(S(=O)(=O)NCc2nc3cccnc3n2Cc2ccc(F)cc2)cc1 | 88% |
| Cc1cc(C)cc(-n2c(SCC(=O)Nc3ccc4c(c3)OCCO4)nc3c([nH]c4ccccc43)c2=O)c1 | 126% |
| CCCCCCOc1ccc(/C=C/C(=O)Nc2sc3c(c2C(=O)OC)CCC3)cc1OC | 69% |
| CCOc1cc(C(=O)OCc2cc(=O)n3c(C)csc3n2)cc(OCC)c1OCC | -1% (active) |
| COc1ccc(-c2nc(CSCC(=O)N3CCN(c4cccc(C)c4C)CC3)c(C)o2)cc1OC | 49% |
| O=C(NCc1ccc(F)cc1)C1CCN(c2ncnc3c2nc2n3CCCCC2)CC1 | 86% |
| CN(Cc1ccccc1)S(=O)(=O)c1nnc(NC(=O)c2cccc(Cl)c2)s1 | 1% (active) |

| SMILES | survival |
| --- | --- |
| COc1ccc(Cn2nnc3c(=O)[nH]c(C4CCCN(C(=O)c5ccc(C)cc5)C4)nc32)cc1 (stereo unspecified) | 107% |
| CC(C)CN1CCc2nc(N3CCN(c4ncccn4)CC3)ncc2C1 | 72% |
| CCc1ccc(CNC(=O)CCn2nc(C)c3c(C)n(-c4ccccc4)nc3c2=O)cc1 | 55% |
| COC(=O)c1ccc(C(=O)OC)c(NC(=O)c2c(-c3ccccc3)c(-c3ccccc3)nn(C)c2=O)c1 | 60% |
| CCCSc1ncc(Cl)c(C(=O)NCc2ccc(C)cc2)n1 | 57% |
| CC(=O)Nc1ccc(OCc2cc(=O)n3ccccc3n2)cc1 | 76% |
| Cc1ccc(Cn2c(CO)cnc2SCc2ccc(F)cc2)cc1 | 109% |
| COc1ccc(OCc2ccc(-c3nc(C#N)c(NCc4ccccc4)o3)o2)cc1 | 78% |
| CCCCNC(=O)c1cnn2c(C)c(Cc3c(F)cccc3Cl)c(C)nc12 | 135% |
| O=C(c1ccccc1Br)N(Cc1ccco1)Cc1ccco1 | 45% (active) |
| Cc1ccc(NC(=O)CSc2nnc(COc3ccc(Cl)cc3)o2)cc1 | 49% |
| COc1cccc(-n2c(=O)c3sc4ccccc4c3n(CC(=O)Nc3ccccc3C)c2=O)c1 | 74% |
| Fc1ccc(C2=CC(c3ccc(F)cc3)n3c(nc4ccccc43)N2)cc1 (stereo unspecified) | 87% |
| Cc1ccc(CNC(=O)c2oc3c(c2C)-c2nn(Cc4ccc(Cl)cc4)cc2CC3)cc1 | 57% |
| CCOc1ccc(-n2nc(CO)c(C(=O)NCc3cccs3)n2)cc1 | 40% (active) |
| CC(CC1C(C#N)=C(N)SC(N)=C1C#N)c1ccccc1 (stereo unspecified) | 51% |
| CCOC(=O)CSc1nc2sc3c(c2c(=O)n1Cc1ccccc1)CCC(C(C)(C)C)C3 (stereo unspecified) | 61% |
| COc1ccc(Cl)cc1NC(=O)c1ccc(CN2C(=O)CCn3nc(C)cc32)cc1 | 66% |
| CCOc1cc(C(=O)Nc2ccc(-c3nc4cc(C)ccc4o3)cc2)cc(OCC)c1OCC | 27% (active) |
| CCN(CC)CCCNC(=O)CSc1nc2nc(C)c(Cc3c(F)cccc3Cl)c(C)n2n1 | 146% |
| COc1ccc(OC)c(NC(=O)N2c3ccccc3Sc3ccccc32)c1 | 5% (active) |
| COC(=O)c1ccccc1NC(=O)CN1C(=O)COc2ccc(Cl)cc21 | 38% (active) |
| Cc1ccc(CCNC(=O)c2ccc3c(c2)N(Cc2cccc(C)c2)C(=O)c2ccccc2S3(=O)=O)cc1 | 72% |
